Compound activity as filed in PubChem BioAssay.
NS1 function inh: qHTS Assay for Inhibitors of Influenza NS1 Protein Function. Potency, µM (top dose mostly 46.1 µM), for inactives: top-dose activity, positive = more growth. hit rate 0.4% among 270,000. AID 2326, 2010; calls by dose curve; also: potency is read from the fitted curve at half-maximal effect; actives are rising curves; nearly all actives have a fitted effect of over 50% in size
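Recovery from NS1-induced slow growth read by OD600 in budding yeast switched to galactose assay medium (pH 6.0, -URA) at 1:100 dilution. Compound 23 nl per well; the matching strain lacking NS1 serves as control.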
CHX counter: Cycloheximide Counterscreen for Small Molecule Inhibitors of Shiga Toxin | hit rate 12% among 300,000 | cell reporter, cycloheximide protein synthesis inhibition counterscreen | max response, %; in the data active = max response mostly above about 13%, no sharp cut-off; inactive = mostly below about 14%; also: read at 38.3 µM for the half of the compounds with a filed dose; 0% is about no effect
Pf growth 96h: Primary qHTS for delayed death inhibitors of the malarial parasite plastid, 96 hour incubation. hit rate 6.9% among 320,000. Potency, µM (doses to about 28.7 µM), without a hit: at the highest dose activity change, negative = inhibition, most hits filed as inhibitors. P. falciparum luciferase reporter growth, 96 h. AID 504834, 2011; also: potency is read from the fitted curve at half-maximal effect; % is scaled to controls: 0 for no effect and ±100 for the full control effect
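Cell-based qHTS: luciferase-tagged P. falciparum in erythrocytes (2% hematocrit, 0.05% parasitemia final) incubated with compounds for 96 hours, 37 C, 5% CO2; luciferase detection reagent then added and luminescence measured.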
Pf growth 48h: Primary qHTS for delayed death inhibitors of the malarial parasite plastid, 48 hour incubation | AID 504832, 2011 | P. falciparum luciferase growth in erythrocytes, 48 h | Potency, µM (highest dose often 28.7 µM), for inactives: at the top dose activity change, negative = inhibition, most hits filed as inhibitors | hit rate 5.9% among 310,000; also: potency is read from the fitted curve at half-maximal effect; % is scaled to controls: 0 for no effect and ±100 for the full control effect
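Here the parasites carry a stable luciferase gene and grow inside erythrocytes in Albumax-based RPMI medium with compound for one erythrocytic cycle. Activity is scored as loss of luminescent signal.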
Shiga inhibitor: A qHTS for Small Molecule Inhibitors of Shiga Toxin; AID 2315, 2010; Vero cells, Shiga toxin protein synthesis inhibition reporter; inhibition, % at 38.7 µM; hit rate 9.2% among 290,000; in the data active = inhibition mostly above about 28%, no sharp cut-off; inactive = mostly below about 43%; also: 0% is about no effect
The depositor's hits bear a star; ? = inconclusive; nt = not tested or not shown; [ ] = dose if it differs, or a comment. Hits are enriched below; roughly 21% of the tested compounds scored in any of these assays. Unless noted, calls follow the shape of the dose curve; as a rule, active = well fitted inhibition curve with a large enough effect; inconclusive = small, poorly fitted or top-dose-only effect, or another doubt; inactive = no such curve, though single readings can be large or run the other way.

SMILES	NS1 function inh	CHX counter	Pf growth 96h	Pf growth 48h	Shiga inhibitor
CCc1ccc(NC(=O)c2ccc(OC)c([N+](=O)[O-])c2)cc1	10.8%	36.6*	?	24.0%	90.3*
Cc1c(C(=O)N(CCC#N)c2ccccc2)sc2nc3n(c(=O)c12)CCCC3	-6.5%	0.9	67.7%	-2.4%	0.6
Cc1ccc(C(=O)OCn2nnc3ccccc3c2=O)cc1[N+](=O)[O-]	nt	7.5	2.62µM*	13.5%	-9.5
CCOC(=O)c1c(NC(=O)/C=C/C(=O)O)sc(C)c1-c1ccc(C(C)(C)C)cc1	5.2%	3.0	31.4%[5.75 µM]	1.65µM*	18.1
COc1ccc(N2CCN(C(=O)NCc3ccc(OC)c(OC)c3)CC2)cc1	-12.0%	1.6	-4.2%	21.0%	2.2
CC1CCN(C(=O)Cn2c(SCC(=O)Nc3nccs3)nc3ccccc32)CC1	-9.2%	-6.3	-28.8%	-29.7%	-18.6
O=C(Nc1ccc2c(c1)OCO2)N1CCN(c2ncccn2)CC1	2.7%	35.1*	145.9%	19.7%	83.5*
O=[N+]([O-])c1ccc(/C=N\NS(=O)(=O)c2ccc(F)cc2)o1	-44.7%	-2.3	-3.4%	21.6%	-2.7
Cc1cccc(N2C(=O)C(Oc3ccc(Cl)cc3Cl)C2C(=O)O)c1C (stereo unspecified)	3.0%	-7.3	10.4µM*	8.9%	18.6
COc1ccc2oc(=O)c(-c3nc(C)cs3)cc2c1	9.2%	31.8*	21.6%	183.9%	44.6*
CSc1cccc(-n2ccc(=O)c(C)c2C)c1	-1.1%	-0.6	7.7%	-9.1%	-4.0
CCOc1ccccc1N(C(=O)c1ccccc1Cl)C1=NC(C)(C)CS1	nt	-0.9	?	?	11.5
Cc1ccc(Nc2nc(=O)c3cccnc3s2)c(Br)c1	-35.7%	18.6*	8.3%	21.7%	31.8
Cc1ncsc1C(=O)Nc1cccc(C(F)(F)F)c1	-1.2%	0.2	10.9%	8.9%	-5.8
Cc1cccc(OCC(=O)N/N=C\c2cccn2C)c1C	nt	8.9	?	47.5%	8.7
CCOC(=O)C(C)(C)n1nnc(-c2ccc([N+](=O)[O-])cc2)n1	3.0%	-2.3	22.9%	21.6%	-3.6
CC(C)(C)OC(=O)NCCCC[C@H](NC(=O)c1nc[nH]c1C(=O)NCc1ccc(CNC(=O)OC(C)(C)C)cc1)C(=O)OC(C)(C)C	?	2.0	11.7µM*	?	-0.5
COc1ccc(-c2c[n+]3c(n2-c2ccccc2)SCC3)cc1	1.8%	0.6	?	?	-9.4
Cc1cccc(C(=O)N2CCCC(c3nc(-c4ccc(C)o4)no3)C2)c1 (stereo unspecified)	-5.4%	42.5*	19.4%	120.7%	113.2*
Cn1cc(CN2CCN(Cc3ccccc3)C(CCO)C2)c(-c2ccccc2)n1 (stereo unspecified)	-2.2%	-1.5	11.1%	-4.3%	-11.9
CCOc1cc(/C=N/n2c(C)nnc2C)ccc1O	7.4%	1.6	-0.5%	-0.9%	12.0
CCCCNC(=O)C(c1ccc(OCC(=O)OC)c(C(=O)OC)c1)N(CCOC)C(=O)CCCCCN1C(=O)NC(c2ccc(-c3ccccc3)cc2)C(C(=O)OCc2ccccc2)=C1C (stereo unspecified)	8.0%	-5.2	1.65µM*	1.17µM*	-5.9
CN1CCN(C(=O)c2cc3ccccc3oc2=O)CC1	1.7%	13.2*	?	4.4%	-5.8
Cc1onc(-c2ccccc2)c1C(=O)N1CCN(C)CC1	8.9%	-2.6	-13.4%	nt	-11.7
Oc1ccc(NC(=S)Nc2ccc(F)cc2)cc1	-7.0%	9.2	97.4%	17.9%	36.3
SMILES	NS1 function inh	CHX counter	Pf growth 96h	Pf growth 48h	Shiga inhibitor
C=CCOc1c(Br)cc(CNc2ccc3[nH]c(=O)[nH]c3c2)cc1OCC	6.0%	-0.5	10.4µM*	2.1%	24.8
CSc1ccc(CCNC(=O)CCc2nnc3ccc(N4CCCC4)nn23)cc1	4.2%	-2.0	9.28µM*	?	-2.1
CCOC(=O)C(CC)(CC)C(=O)/C=C/c1ccc(Br)cc1	-16.7%	0.1	?	14.7µM*	1.5
Cc1ccc(OCCN2CCN(CC(O)Cn3c4ccccc4c4ccccc43)CC2)cc1 (stereo unspecified)	-34.8%	-5.8	19.3%	2.62µM*	-3.9
O=C(Nc1cc(C(F)(F)F)cc(C(F)(F)F)c1)c1cc(Cl)ccc1O	nt	-5.8	nt	nt	-2.7
Cc1ccc(-n2cc(CNCCc3ncc(C)[nH]3)c(-c3ccc(F)cc3)n2)cc1	0.9%	14.0*	19.6%	1.65µM*	7.3
CCn1ncc(/C=N\NC(=O)c2ccc3c(c2)c(C)c(C)n3Cc2ccccc2)c1C	21.8%	-2.2	?	nt	3.5
CC(=O)Nc1ccc(NC(=O)COc2ccc(Br)cc2C)cc1	7.8%	7.9	-11.1%	15.0%	-9.8
O=C(COC(=O)CSc1ccc(Br)cc1)NCc1ccco1	nt	nt	11.6%	0.2%	nt
O=C(c1cc(C(=O)NCCc2ccccc2)c(=O)n(CCc2ccccc2)c1)c1cc(Cl)ccc1O	16.7%	-4.6	0.415µM*	0.828µM*	-3.7
Cc1ccc([N+](=O)[O-])cc1NC(=O)Nc1onc(C)c1C	3.5%	-2.2	22.2%	?	-3.3
CN(CC(=O)Nc1ccc(F)cc1)C(=O)COC(=O)CSc1ccc(F)cc1	nt	nt	29.0%	12.8%	nt
Cc1ccc2c(C(=O)CSc3ccccc3)c(C)[nH]c2c1	-5.2%	8.3	36.8%	37.3%	34.3
COc1ccc(/C=N\NC(=O)c2cc(O)c(O)c(O)c2)cc1CN1CCN(c2ccc(F)cc2)CC1	?	4.0	?	4.65µM*	8.6
O=C(/C=C/NNC(=O)c1ccccc1)c1ccc([N+](=O)[O-])cc1	4.4%	37.7*	?	56.8%	87.2*
Cc1ccc(-c2nc(-c3cccnc3)no2)cc1	-49.3%	47.9*	5.7%	5.3%	89.7*
N#C/C(=C\c1ccc(OCc2ccc(F)cc2)cc1)C(=O)Nc1cccc(C(=O)O)c1	-46.3%	3.4	-0.8%	-2.7%	42.3
C/C=C/C(=O)OCC(=O)Nc1ccc(SC(F)F)cc1	nt	26.3*	11.6%	12.8%	35.6
O=C(COc1ccc2ccccc2c1CN1CCOCC1)N1CCc2ccccc21	-12.2%	-2.6	10.4µM*	nt	-20.3
Cc1cc(C(=O)Cn2cnc3ccccc3c2=O)c(C)n1C1CC1	nt	nt	50.9%	-3.6%	nt
CC(=O)Oc1ccc(C2=NN(c3ccccc3)C(c3ccccc3)C2)cc1 (stereo unspecified)	2.7%	19.0	11.2%	11.7µM*	18.3
C/C(CC(=O)N(C(C)C)C(C)C)=N\NC(=O)c1ccccc1Br	-0.7%	6.0	-20.9%	-4.3%	10.8
CC(C)N(Cc1c(O)ccc2c(=O)c(-c3ccc(Cl)cc3)coc12)C(C)C	-3.9%	17.5*	-13.2%	0.2%	nt
NC(=S)Nc1ccc(Cl)cc1Cl	-0.4%	-0.3	73.0%	39.3%	-6.2
CC(=O)c1ccc(NC(=S)NCCc2cccc(Cl)c2)cc1	-8.3%	27.0*	16.8%	?	77.7*
SMILES	NS1 function inh	CHX counter	Pf growth 96h	Pf growth 48h	Shiga inhibitor
Cc1ccc(-c2nc3cccnc3s2)cc1NS(=O)(=O)c1ccc2c(c1)OCCO2	29.6%	39.9*	-13.1%	?	19.1*
S=C(N/N=C/c1ccc2ncccc2c1)Nc1ccccc1	nt	35.3*	-15.4%	47.1%	66.3*
CCCN(CCC)S(=O)(=O)c1ccc(Cl)c(OC)c1	nt	-1.9	33.7%	-7.1%	-3.5
Cc1ccc(NC(=S)NCCN2CCOCC2)cc1F	2.6%	6.9	0.0%	-7.8%	42.6
Nc1nonc1C(=O)N/N=C/c1ccc([N+](=O)[O-])o1	nt	44.4*	?	?	76.2*
CCc1noc(C)c1C(=O)OCC(=O)Nc1nc(-c2ccc(F)c(F)c2)cs1	nt	nt	4.2%	?	nt
O=C(NNC(=O)C1CC1c1ccccc1)c1ccccc1[N+](=O)[O-] (stereo unspecified)	10.7%	1.2	11.7µM*	46.5%	-7.9
